From PubChem BioAssay AID2129 (The Scripps Research Institute Molecular Screening Center, 2009) come the findings set out here.

The whole screen tested about 320,000 compounds, of which about 2,200 (0.69%) were called active. The sample holds actives, similar compounds and a random draw of the others, so the mix is not that of the screen. Values without a mark were called inactive.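 How the source made its calls: active means inhibition above the mean of all tested compounds plus 3 SD, cutoff set per campaign (cut at about 30% in these data); inactive means the rest.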

The target of this experiment is Bcl-2-like protein 1 (Homo sapiens) (UniProt Q07817). Briefly: inhibitors of human Bcl-xL, primary screen, biochemical, fluorescence polarization, HTS (AID 2129).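 Further: 0% = DMSO wells and 100% = unlabeled Bim-BH3 peptide competitor; inhibitors lower millipolarization by displacing the labeled peptide.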 The note with it: GST-Bcl-xL / FITC-Bim BH3 peptide fluorescence polarization; at 10.9 µM; stronger effect = higher value. (Polarisation of emitted light reports the rotation of a fluorescent probe.)
Bcl-2-like protein 1 (Homo sapiens), sequence (Q07817 whole entry, looked up): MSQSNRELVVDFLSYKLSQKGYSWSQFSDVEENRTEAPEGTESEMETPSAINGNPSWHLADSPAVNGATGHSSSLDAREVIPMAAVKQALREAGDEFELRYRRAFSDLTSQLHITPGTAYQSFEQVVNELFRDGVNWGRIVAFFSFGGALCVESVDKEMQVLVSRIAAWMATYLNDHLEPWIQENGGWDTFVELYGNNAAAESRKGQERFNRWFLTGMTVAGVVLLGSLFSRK
Consider `COc1ccc(C#Cc2c(-c3ccc(OC)cc3)oc3ccc(-c4ccc5c(c4)OCO5)cc23)cc1`, for which the inhibition is -0.02%.
Next, `Cc1ccccc1NC(=O)Cc1nc(COC(=O)c2ccc(C(F)(F)F)cc2)cs1`: -1.31%.
Next, `Cc1ccc(C2(c3ccc(C)cc3)NC(=O)N(Cc3c(C)noc3C)C2=O)cc1`: 6.73%; `Cc1cc(-c2csc(N)n2)c(C)n1Cc1ccccc1`: 11.3%; `O=C(Nc1ccccc1C(=O)NCCCn1ccnc1)c1ccc(Cl)cc1Cl`: 9.41%.
Turning to `Cc1ccc(NC(=O)CN(C)S(=O)(=O)c2cnc[nH]2)cc1C`, the inhibition is 2.37%.
The same measure for `Cc1ccc(-c2noc(C3CCCN(C(=O)c4cccc(Cl)c4)C3)n2)o1` (stereo not given): -3.97%.
The same measure for `CC(=O)CC[C@@H](C)O[C@@H]1OC(C)[C@H](O)CC1O` (stereo not given in full): 1.11%; for `COC/C=C/C1=CC2=CC(=O)C(C)(OC(=O)CCC(=O)OC)C(=O)C2=CO1` (stereo not given): 46.1% (active).
Next, `O=C(O)c1cc(Cl)c(Cl)cc1C(=O)Nc1cccc2ncccc12`: 5.65%; `Cc1c(-c2ccccc2)nc(N)c(C#N)c1-c1cccs1`: 8.08%; `Cc1ccc(NC(=O)CSCC(=O)N2CCOCC2)cc1`: 1.4%.
`C=CCNc1nnc(SCC(=O)N2CCCCC2)c2ccccc12`: the inhibition was 108% (active).
Next, `CCOC(=O)c1sc2nc(C)nc(SCC(N)=O)c2c1C`: 3.97%; `O=C(NCCSCc1ccccc1)c1ccc(Cl)c(S(=O)(=O)N2CCOCC2)c1`: 1.38%; `COc1cccc2cc(S(=O)(=O)c3ccc(C)cc3)/c(=N/NS(=O)(=O)c3ccc(C)cc3)oc12`: 5.22%.
Next, `CCOC(=O)c1cc2c(=O)n3ccccc3nc2n(CC(C)C)c1=NC(=O)c1c(-c2c(F)cccc2Cl)noc1C`: 3.3%; `CN(C(=O)COC(=O)c1nc(Cl)ccc1Cl)C1CCS(=O)(=O)C1` (stereo not given): -2.39%.
Regarding `CC(OC(=O)c1ccc2noc(-c3ccccc3)c2c1)C(N)=O` (stereo not given), the inhibition was 2.5%.
Next, `COC(=O)C[n+]1cccc2ccccc21`: 173% (active); `CNc1nc(-c2ccccc2)cc(-c2ccccc2)n1`: 2.12%; `C=CCN1C=C2C(=O)C(C)(OC(=O)CCc3ccccc3)C(=O)C=C2C=C1c1ccc(C#N)cc1` (stereo not given): 26.4%.
Next, `N#Cc1c(-c2ccccc2)cc(-c2ccccc2)nc1SCC(=O)O`: 6.81%; `Cc1noc(C)c1CSCC(=O)Nc1nc2ccc(Oc3ccccc3)cc2s1`: 3.02%.
Next, `O=C(COc1ccc(/C=N/NS(=O)(=O)c2ccccc2)cc1)NCCc1ccccc1`: 5.85%; `CCOc1ccc(/C=N/OCC(=O)NCc2cccs2)cc1`: 2.85%.
Turning to `Cc1ccc(C)c(NC(=S)NNC(=S)Nc2ccc(C(C)C)cc2)c1`, the inhibition was 18%.
Consider `CCNC(=O)Nc1ccc(S(=O)(=O)Nc2cnc(C)nc2C)cc1`, for which the inhibition is 0.51%.
The same measure for `C=CCSc1nnc(N2C(=O)C(O)=C(C(=O)c3ccco3)C2c2ccc(F)cc2)s1` (stereo not given): 51.8% (active); for `Cc1ccc(CSCC(=O)N(C)CC(=O)Nc2ccc(C)cc2)cc1`: 1.73%.
Next, `Cc1cc2ccccc2n1CCNC(=O)COc1ccc2ccccc2c1`: 4.61%; `C1=C(N2CCOCC2)/C(=C/c2nc3ccccc3[nH]2)CC1`: 88.2% (active); `COc1ccc(CNc2nc3c(c(=O)[nH]c(=O)n3C)n2Cc2ccccc2)cc1`: 2.21%.
The same measure for `CCCCOC(=O)CNc1nnc(SCC(=O)OCC)[nH]c1=O`: 15.6%; for `C=C1c2c(Cl)ccc(O)c2C(O)=C2C(=O)[C@]3(O)C(O)=C(C(N)=O)C(=O)[C@@H](N(C)C)[C@@H]3[C@@H](O)C12` (stereo not given in full): 31.6% (active); for `O=C1CCC(=O)N1CCOP1(=O)COc2ccccc2OC1`: 4.75%.
As to `O=C(CNC(=O)Cc1ccccc1)N=Nc1c(O)[nH]c2ccc(Br)cc12`, the inhibition is 10.3%.
Regarding `CCOC(=O)c1c(NC(=O)/C=C/c2ccco2)sc(C)c1C`, the inhibition was 0.59%.
The same measure for `Cc1cc2oc(=O)cc(CN(C)Cc3ccc(OC(F)F)cc3)c2cc1Cl`: 0.69%.
The same measure for `COCCNC(=O)C(c1ccc(C)cc1)N(C(=O)CCC(=O)Nc1ccccn1)c1cccc(C)c1` (stereo not given): 3.67%; for `O=C1c2ccccc2C(=O)c2c1cccc2N1CCN(CCO)CC1`: 60% (active); for `FC(F)(F)c1cccc(Nc2ncnc3ccccc23)c1`: -2.73%.
For the compound `CC(NC(=O)CSc1nc2c(cc1C#N)CN(C)CC2)c1ccccc1` (stereo not given), the inhibition is 36.7% (active).
Consider `COc1ccc(C(=O)C2CCCN(C(=O)c3ccc(OC)o3)C2)c(C)c1` (stereo not given), for which the inhibition is 7.44%.
Next, `COc1ccc(C(=O)N(Cc2ccccc2)c2ccc(C)cc2)cc1S(=O)(=O)N1CCOCC1`: 5.85%; `COc1ccc(Nc2cc(Cl)ccc2C(=O)O)cn1`: 50.8% (active); `Cc1cccc[n+]1CC(=O)c1ccccc1`: 2.8%.
Next, `CC1=C(C(=O)OCc2ccccc2)C(c2ccco2)n2ncnc2N1` (stereo not given): 1.01%.
For the compound `O=C(CN1CCSCC1)N/N=C/c1ccc(F)cc1F`, the inhibition was 2.55%.
Next, `Cc1ccc2nc(N3C(=O)C(O)=C(C(=O)c4ccco4)C3c3cccc(O)c3)sc2c1` (stereo not given): 2.1%; `COC(=O)Cc1cc(=O)oc2c(C)c(O)ccc12`: 4.68%; `O=C(Nn1c(SCc2ccc([N+](=O)[O-])cc2)nc2ccccc2c1=O)c1ccc(F)cc1`: -2.84%.
The same measure for `CN1CCc2nc(SC(C(=O)O)c3ccccc3)c(C#N)c(-c3cccs3)c2C1` (stereo not given): 31.4% (active); for `O=C(O)c1ccccc1CSc1nc2ccccc2s1`: 15.6%.
Next, `O=C(COC(=O)/C=C/c1nc2ccccc2s1)Nc1ccccc1Oc1ccccc1`: -1.24%; `CSc1ccc(CN(C)CC(=O)NCc2ccc(F)cc2)cc1`: 5.75%; `COc1cccc2c1OCC(CN1CCN(C3CCCCC3)C(CCO)C1)=C2` (stereo not given): 2.11%.
Take `CCOC(=O)N1CCN(CC(=O)n2c(C)c(C)c3ccccc32)CC1`: the inhibition was 9.52%.
The same measure for `Cc1cccn2c(=O)c3cc(C(=O)NCCN4CCOCC4)c(=N)n(Cc4cccnc4)c3nc12`: 48.6% (active); for `CC(CCc1ccccc1)NCC(O)c1cccc([N+](=O)[O-])c1` (stereo not given): 1.94%.

As a reminder, the inhibition is the drop in the measured response relative to a control, in per cent.
